Screening data as filed in PubChem.
HT1080 IDH1KD tx = toxicity to HT-1080 IDH1 knockdown cells (counter line); HT-1080 IDH1 knockdown viability, ATP luminescence, 48 h; Potency, µM (highest dose often 46.1 µM), for inactives: at the highest dose activity, negative = toxicity, hits mostly cytotoxic; hit rate 2% among 360,000;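 note: 0% = DMSO wells and -100% = cell-free medium wells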
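CellTiter-Glo luminescence after 48 h compound exposure at 37 degrees C of IDH1-knockdown HT-1080 cells in 5% FBS RPMI. %Activity scaled between DMSO wells and cell-free media wells, with curves fitted and assigned curve classes.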
KB-3-1 tox = kills parental KB-3-1 adenocarcinoma cells; hit rate 1.4% among 400,000; KB-3-1 viability, CellTiter-Glo ATP luminescence, 72 h; AID 1347075; Potency, µM (doses to about 46.1 µM), hits mostly cytotoxic; note: nearly all actives have a fitted effect of over 60% in size
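Here the drug-naive KB-3-1 line serves as comparator for MDR sub-line selectivity; cells received compound titrations, 72 h at 37 °C, then CellTiter-Glo readout.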
KB-V1 cytotox = kills drug-selected multidrug resistant KB-V1 cells | Potency, µM (top dose mostly 46.1 µM), hits mostly cytotoxic | hit rate 3.4% among 400,000 | KB-V1 MDR cells viability, CellTiter-Glo, 72 h; note: nearly all actives have a fitted effect of over 60% in size
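Potencies derive from concentration-effect curves fitted to normalized luminescence (CellTiter-Glo) of KB-V1 cells treated for 72 h at 37 degrees C in phenol-red-free DMEM containing 10% FBS.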
HT1080NT lethal = kills 2HG-producing HT-1080-NT fibrosarcoma cells | HT-1080-NT fibrosarcoma viability, CellTiter-Glo ATP luminescence, 48 h | hit rate 1.6% among 360,000 | Potency, µM (doses to about 46.1 µM), inactives show top-dose activity, negative = less viability, actives largely listed as cytotoxic;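 note: NT is the 2HG producing partner of a matched IDH1 knockdown line; 0% = DMSO-treated cells and -100% = media-only wells without cells; nearly all actives have a fitted effect of over 55% in size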
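HT-1080-NT fibrosarcoma cells (2HG-overproducing), 750 cells/well in RPMI with 5% FBS, dosed after 2 h and incubated 48 h at 37C. CellTiter-Glo luminescence normalized to DMSO and no-cell wells; concentration-response curves fitted and classed.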
* hit, by the source's call; i = inactive; ? = inconclusive; / = no result given. Hits are enriched below; roughly 5.7% of the tested compounds scored in any of these assays. Calls come from the whole dose curve; as a rule, active = well fitted curve in the direction sought with a large enough effect; inconclusive = small, poorly fitted or top-dose-only effect, or another doubt; inactive = no such curve, though single readings can be large; an effect the other way counts as inactive or inconclusive. Unless noted, % is set by controls: 0 for no effect and ±100 for the full control effect; potency is the fitted concentration of half-maximal effect.

SMILES	HT1080 IDH1KD tx	KB-3-1 tox	KB-V1 cytotox	HT1080NT lethal
C/C(=N\NC(=O)c1n[nH]c2c1CCC2)c1cccs1	17%	i	i	16%
O=C(NCCN1C(=O)S/C(=C\c2ccc(Cl)c(Cl)c2)C1=O)c1cnccn1	-3%	i	i	-2%
Cc1ccc(C)c(NC(=O)CSc2nnc(-c3ccccc3)o2)c1	25%	i	i	13%
OC(CNC1CCCCCC1)COc1cccc2ccccc12 (configuration not stated)	?	?	21µM*	21µM*
O=C(CSc1cccc[n+]1[O-])Nc1ccccc1C(F)(F)F	10%	i	i	3%
O=C1CCCc2[nH]c(=O)c(-c3nc(-c4cccc([N+](=O)[O-])c4)cs3)cc21	/	i	i	/
CCCN1CCN(CCCNC(=O)c2cc3c(=O)[nH]c4ccc(C)cc4c3s2)CC1	26µM*	i	i	21µM*
CC[N+]1(CC(=O)c2ccc(OC)cc2)CCCCC1	/	i	i	/
O=C(c1ccc2c(c1)OCCO2)C1CCN(C(=O)Nc2ccc(F)cc2)CC1	-4%	i	23µM*	-9%
CC(C)(CC(=O)N1CCN(c2ccc(Cl)cc2)CC1)CC1=NS(=O)(=O)c2ccccc2N1	-28%	15µM*	4.1µM*	?
COc1cc(NS(=O)(=O)c2ccc(NC(=O)c3cccc(F)c3)cc2)nc(OC)n1	/	i	i	/
CN(C)c1ccc(/C=c2\[nH]c(=O)/c(=C\c3ccc(N(C)C)cc3)[nH]c2=O)cc1	/	i	i	/
CC(C)CC(N)c1csc(NC(=O)NCCc2ccccc2)n1 (configuration not stated)	?	i	i	?
O=C(CN1CCC(C(=O)c2ccc(F)cc2)CC1)Nc1ccccc1	?	i	4.6µM*	?
Cn1c(CSCc2ccc(F)cc2)nnc1SCC(=O)N1CCN(c2ccccc2)CC1	-21%	?	16µM*	-23%
CCOC(=O)/C(=C\c1ccc(OC(F)F)cc1)C1=Nn2c(nnc2-c2ccc(Cl)cc2)SC1	3.7µM*	?	i	5.8µM*
CCc1ccccc1Nc1cc(C(=O)NC2CCC(C)CC2)c2ccccc2n1 (configuration not stated)	/	i	i	/
CCCOc1ccccc1C1CC(=O)NC2=C1C(=O)CCC2 (configuration not stated)	8.2µM*	4.6µM*	?	12µM*
COC(=O)c1ccc2nc(-c3cccc(Br)c3)c(CC3CCCCC3)n2c1	-1%	?	13µM*	8%
Cc1ccc(CSc2nnc(-c3cccnc3)n2N)cc1	2%	i	i	14%
O=C(NC1CCCCCC1)C1c2ccccc2C(=O)N1Cc1cccnc1 (configuration not stated)	3%	i	12µM*	11%
Cc1ccc(C(=O)OCC(=O)N2CCOCC2)cc1	6%	i	i	6%
CCOc1ccc(CCNC(=O)c2cc3c(=O)oc4ccc(C)cc4c3s2)cc1OCC	/	i	?	/
COc1ccccc1N1CCN(C(=O)c2cc3c(=O)n(Cc4cccnc4)ccc3nc2C)CC1	/	i	i	/
Cc1ccc(C)c(S(=O)(=O)N2CCN(C(=O)CCNC(=O)c3ccc(Br)cc3)CC2)c1	1%	i	?	3%
SMILES	HT1080 IDH1KD tx	KB-3-1 tox	KB-V1 cytotox	HT1080NT lethal
CS(=O)(=O)c1ccc(-c2cc(NC=O)c3ncc(-c4ccc(F)cc4)n3c2)cc1	?	i	i	?
COc1ccc(-c2cc(N3CCCC3)n3ncnc3n2)cc1	-14%	i	?	-8%
COc1cc2nc(Cl)nc(NC(C)C)c2cc1OC	-10%	/	/	-18%
O=C(CSc1nc2c([nH]c3ccccc32)c(=O)n1-c1ccc(Cl)cc1)N1CCCCCC1	/	i	i	/
CN(C)C(=O)c1cccc(-c2cc(NC=O)c3ncc(-c4ccc(F)cc4)n3c2)c1	?	?	21µM*	?
COc1ccc(CCNC(=O)Cn2c(=O)cc(C(F)(F)F)c3c(C)nn(C)c32)cc1OC	/	i	i	/
Oc1ccc(CN2CCCc3ccccc32)c2cccnc12	?	23µM*	?	-28%
COc1ccc(-c2noc(-c3ccc(NCc4ccccc4OC)c([N+](=O)[O-])c3)n2)cc1	/	i	i	/
CCOC(=O)Cc1csc(NC(=O)c2ccc(S(=O)(=O)N3CCCCC3)cc2)n1	-7%	i	15µM*	-18%
O=c1c(-c2nnc(SCc3ccc(Cl)cc3Cl)o2)cccn1Cc1ccccc1	-1%	?	2.9µM*	0%
CCOc1ccc(CNC(=O)CN2C(=O)C3CCCCN3c3ccc(C(=O)N4CCCC4)cc32)cc1 (configuration not stated)	/	i	i	/
CCCCCCCCCCCCCCCC[N+](C)(C)CCl	-30%	?	i	-11%
C=CCc1cc(C(=O)N2CCCCC2)ccc1O	-2%	?	21µM*	0%
Cc1ccc(-c2[nH]nc(N)c2N=Nc2ccccc2C)cc1	18µM*	?	?	?
C=CCn1c(=N)n(CC(O)COc2ccccc2OC)c2ccccc21 (configuration not stated)	-19%	i	i	-23%
O=C(/C=C/c1ccc([N+](=O)[O-])cc1)c1cccs1	10%	i	i	3%
Cc1cccc2cc(C#N)c(SCC(=O)N3CC(=O)Nc4ccccc43)nc12	?	0.82µM*	?	?
Cc1ccc(Nc2nc(N)nc(CSc3nc(C)cc(C)n3)n2)cc1	-6%	i	?	-19%
CCCc1nc2ccccc2n2c(-c3ccc(C)cc3)c3c(=O)n(C)c(=O)n(C)c3c12	/	i	i	/
COc1ccc2c(c1)c1c(c(=O)n(-c3cccc(C)c3)c(=O)n1CC(=O)NCc1ccc(C)cc1)n2C	/	i	?	/
CCC(Cn1nnc2ccccc2c1=O)NC(=O)Nc1cc(OC)cc(OC)c1 (configuration not stated)	/	i	i	/
O=C(Nc1cccn(Cc2c(F)cccc2Cl)c1=O)NC1CCCCC1	?	2.6µM*	?	?
Cc1ccccc1-c1nc(S(=O)(=O)c2ccccc2)c(NCCCN2CCOCC2)o1	0%	23µM*	i	-1%
CSc1ccccc1NC(=O)COc1ccc(Cl)cc1Cl	-21%	?	i	-16%
Cc1cc(C)nc(/N=C(\N)Nc2cccc(OCc3ccccc3)c2)n1	?	?	5.8µM*	?
CN(C)c1ccc(/C=C/c2cc[n+](C)cc2)cc1	?	23µM*	i	-22%
CCC(Sc1nc2ccccc2s1)C(=O)Nc1nnc(C)s1 (configuration not stated)	-10%	i	16µM*	-17%
O=C(CN(Cc1cccs1)S(=O)(=O)c1ccc(S(=O)(=O)NC2CCCCC2)cc1)Nc1ccccc1	-26%	?	13µM*	-9%
CCOC(=O)[C@]12CCC=C1N(Cc1ccco1)C(=O)[C@H](CC(=O)NCCCCc1ccccc1)C2	-14%	i	i	-21%
Cc1cccc(-n2ncc3c(Nc4c(C)cc(C)cc4C)ncnc32)c1	/	9.2µM*	?	/
